Sampled rows, rich in hits. Any-hit rate of the full collection: about 12%.
HP1b chromo inh: HTS for Inhibitors of HP1-beta Chromodomain Interactions with Methylated Histone Tails | Chromobox protein homolog 1 (Homo sapiens), P83916 | AlphaScreen HP1-beta / biotin-H3K9me3 peptide binding | Potency, µM (highest dose often 114 µM), without a hit: at the highest dose activity change, negative = inhibition, hits mostly inhibitors | hit rate 0.56% among 390,000; further: nearly all actives have a fitted effect of over 70% in size
Target sequence (P83916 whole entry, looked up): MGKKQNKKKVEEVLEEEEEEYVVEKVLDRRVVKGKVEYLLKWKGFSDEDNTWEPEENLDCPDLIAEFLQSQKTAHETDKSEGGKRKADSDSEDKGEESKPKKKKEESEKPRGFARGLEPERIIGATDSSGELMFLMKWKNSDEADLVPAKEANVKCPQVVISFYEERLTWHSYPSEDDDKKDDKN
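HP1-beta protein (50 nM final) preincubated 30 min at room temperature with biotinylated H3(1-18)K9me3 peptide (50 nM) in PBS pH 7.4, 0.01% Tween-20, then compound added for 30 min. AlphaScreen streptavidin donor/nickel chelate acceptor beads (10 ug/mL final), 30 min dark, luminescence read.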
BAZ2B inh: qHTS Assay for Inhibitors of BAZ2B; AlphaScreen BAZ2B-H3K14Ac peptide displacement; Potency, µM (titrated, usually from 114 µM), without a hit: top-dose activity change, negative = inhibition, actives largely listed as inhibitors; hit rate 4.4% among 360,000; further: on the % scale 0 is the no-effect control and ±100 the full control effect; nearly all actives have a fitted effect of over 60% in size
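AlphaScreen displacement of biotin-H3(5-23)K14Ac peptide (50 nM final) from BAZ2B (50 nM final) in PBS pH 7.4, 0.01% Tween-20; complex preformed 30 min RT, then compounds (top 110 uM) 30 min RT, beads 20 min dark.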
JMJD2A Tudor: qHTS Assay for Inhibitors of JMJD2A-Tudor Domain; AlphaScreen JMJD2A-Tudor / H3K4me3 peptide binding; Potency, µM (highest dose often 114 µM), without a hit: top-dose activity change, negative = inhibition, most hits filed as inhibitors; hit rate 4.4% among 390,000; AID 504339, 2011; further: on the % scale 0 is the no-effect control and ±100 the full control effect; nearly all actives have a fitted effect of over 50% in size
L3MBTL1 block: qHTS Assay for the Inhibitors of L3MBTL1 | AlphaScreen L3MBTL1–H3K9me1 peptide binding | AID 485360, 2010 | Potency, µM (series often up to 57.1 µM), for inactives: at the top dose activity, negative = inhibition, hits mostly inhibitors | Lethal(3)malignant brain tumor-like protein 1 (Homo sapiens), Q9Y468 | hit rate 0.66% among 230,000; further: on the % scale 0 is the no-effect control and ±100 the full control effect; nearly all actives have a fitted effect of over 60% in size
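L3MBTL1 (50 nM) pre-complexed 30 min with biotinylated H3(1-15)K9me1 peptide (75 nM), then compounds added for 30 min at room temperature; AlphaScreen streptavidin donor/nickel chelate acceptor beads (10 ug/mL final) read after 30 min dark incubation.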
G9a inh: qHTS Assay for Inhibitors of Histone Lysine Methyltransferase G9a; Histone-lysine N-methyltransferase EHMT2 (Homo sapiens), Q96KQ7; G9a H3K9 monomethylation, AlphaScreen, 2 h; Potency, µM (doses to about 102 µM), inactives show at the highest dose activity, negative = inhibition, hits mostly inhibitors; hit rate 8.8% among 350,000; further: on the % scale 0 is the no-effect control and ±100 the full control effect; nearly all actives have a fitted effect of over 75% in size
Target sequence (Q96KQ7 913-1193 limits assumed): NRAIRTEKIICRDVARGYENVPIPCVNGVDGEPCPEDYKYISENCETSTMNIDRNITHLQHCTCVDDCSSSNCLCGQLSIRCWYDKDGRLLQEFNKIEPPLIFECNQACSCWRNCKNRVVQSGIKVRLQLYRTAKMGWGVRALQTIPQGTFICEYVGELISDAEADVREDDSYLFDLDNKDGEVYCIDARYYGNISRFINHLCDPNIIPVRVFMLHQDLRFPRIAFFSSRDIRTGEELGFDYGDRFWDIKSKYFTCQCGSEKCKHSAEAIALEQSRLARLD
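AlphaScreen detection with an anti-monomethyl H3K9 antibody quantified product after a 2 h room-temperature reaction containing 500 nM biotinylated H3K9 peptide, 20 µM SAM and 20 nM enzyme, which had been preincubated 15 min with compound.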
Sfp inh: qHTS Assay for Inhibitors of Bacillus subtilis Sfp phosphopantetheinyl transferase (PPTase); 4'-phosphopantetheinyl transferase ffp (Bacillus subtilis), Q9F4F7; hit rate 3.5% among 310,000; Biochemical Sfp PPTase activity, qHTS; Potency, µM, without a hit: largest response in the series, negative = inhibition, hits mostly inhibitors;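 further: the enzyme is Sfp with the accession as filed and its product quenches rhodamine fluorescence; 0% = enzyme reaction without inhibitor and -100% = no enzyme wells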
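Reaction rates are the 30-min fluorescence difference (ex 525, em 598 nm) in wells containing 15 nM Sfp, 5 uM rhodamine-CoA and 12.5 uM BHQ-2-YbbR at pH 7.6 with 10 mM MgCl2.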
Starred values were filed as active, the others as inactive; ! = not confirmed by another sample; [ ] = dose if it differs, or a comment. The call rests on the fitted dose curve; in most records, active means well fitted curve in the direction sought with a large enough effect; inconclusive means small, poorly fitted or top-dose-only effect, or another doubt; inactive means no such curve, though single readings can be large; an effect the other way counts as inactive or inconclusive. Potency means the concentration at half of the fitted maximal effect.

`CCOc1ccc(Cl)cc1C1CC(=O)Nc2cc(OC)c(OC)c(OC)c21` (stereo unspecified) gave HP1b chromo inh 14%, BAZ2B inh 3%, JMJD2A Tudor -8% and G9a inh 3%[59 µM].
Screening Cc1ccc(OCC(=O)NCCCNC(=O)COc2ccc(C)cc2)cc1 returned HP1b chromo inh 22%, BAZ2B inh -26%, JMJD2A Tudor -2%, G9a inh 35µM* and Sfp inh 0%.
Screening CCC(=O)N1c2ccc(S(=O)(=O)CCC(=O)NCc3ccccc3OC)cc2CC1C (stereo unspecified) returned HP1b chromo inh 9%, JMJD2A Tudor -15% and G9a inh inconclusive.
For CC1Cc2ccccc2N1C(=O)CSc1ncccc1C(=O)O (stereo unspecified) the results were HP1b chromo inh 18%, BAZ2B inh -4%, JMJD2A Tudor -12%, L3MBTL1 block -2%, G9a inh 79µM* and Sfp inh 4%.
Screening CCN(CC)C(=O)C1CCCN(Cc2ccc(OC)c(C)c2C)C1 (stereo unspecified) returned HP1b chromo inh inconclusive, BAZ2B inh 71µM*, JMJD2A Tudor 1.6µM*, L3MBTL1 block -10%, G9a inh inconclusive and Sfp inh 50µM*.
For O=c1[nH]nc(Cc2ccc(Cl)cc2)c2ccccc12 the results were HP1b chromo inh 42%, BAZ2B inh 5%, JMJD2A Tudor -1%, L3MBTL1 block -4%, G9a inh 8%[59 µM] and Sfp inh 0%.
`CN(C)S(=O)(=O)c1cccc(NC(=O)c2ccc3c(c2)S(=O)(=O)N=C2CCCCCN23)c1` gave BAZ2B inh -32%, L3MBTL1 block -6% and G9a inh 32µM*.
CS(=O)(=O)N1CCC(C(=O)O)CC1 was read as HP1b chromo inh 13%, BAZ2B inh 5.6µM*, JMJD2A Tudor -13%, G9a inh 0% and Sfp inh 8%.
For Cc1cc(C)nc(SCC(=O)NCc2ccco2)n1 the results were HP1b chromo inh -8%, BAZ2B inh 0%, JMJD2A Tudor -24%, L3MBTL1 block -14%, G9a inh 45µM* and Sfp inh inconclusive.
`CCc1nn(-c2ccccc2)c2nc(-c3ccccc3OC)c3cc(OC)c(OC)cc3c12` gave HP1b chromo inh 74%, BAZ2B inh -8%, JMJD2A Tudor 21% and G9a inh 20%[59 µM].
`O=C(Cc1ccc(S(=O)(=O)N2CCOCC2)s1)NCCc1ccc(F)cc1` gave HP1b chromo inh -14%, BAZ2B inh -12%, JMJD2A Tudor -6%, L3MBTL1 block 17% and G9a inh inconclusive.
O=C(NCc1ccccc1)c1ccc(S(=O)(=O)N2CCCC2)cc1 was read as HP1b chromo inh 19%, BAZ2B inh 2%, JMJD2A Tudor -22%, G9a inh -4%[12.7 µM] and Sfp inh 7%.
For CCCCCc1cc(=O)c2ccccc2o1 the results were HP1b chromo inh 53%, JMJD2A Tudor 14% and L3MBTL1 block 11%.
CC(C)c1ccc(NC(=O)c2ccc3c(c2)CCCN3S(C)(=O)=O)cc1 was read as HP1b chromo inh 8%, BAZ2B inh -2%, JMJD2A Tudor -27% and G9a inh -7%[59 µM].
O=C(O)CCCCCNc1nc(=S)[nH]c2ccccc12 was read as HP1b chromo inh 5%, BAZ2B inh inconclusive, JMJD2A Tudor 22µM*, L3MBTL1 block 31%, G9a inh inconclusive and Sfp inh inconclusive.
Screening Cc1cc(C)n2nc(CC(=O)NCc3ccc(F)cc3)nc2n1 returned HP1b chromo inh 9%, BAZ2B inh 13%, JMJD2A Tudor 71µM*, L3MBTL1 block 3%, G9a inh inconclusive and Sfp inh -16%.
For Cc1c(C(=O)Nc2nccs2)oc2ccc(Br)cc12 the results were HP1b chromo inh 18%, JMJD2A Tudor -8% and L3MBTL1 block -9%.
`CCN(CC)c1ccc(CN(C(=O)c2cc(OC)c(OC)c(OC)c2)C2CCS(=O)(=O)C2)cc1` (stereo unspecified) gave HP1b chromo inh -5%, BAZ2B inh inconclusive, JMJD2A Tudor inconclusive, L3MBTL1 block -5%, G9a inh 35µM* and Sfp inh -7%.
Screening COc1cn(-c2ccccc2)nc1C(=O)Nc1ccccc1 returned HP1b chromo inh 2%, BAZ2B inh -5%, JMJD2A Tudor -9%, G9a inh 50µM* and Sfp inh -4%.
For O=S(=O)(Nc1ccc2c(c1)nc1n2CCN(Cc2ccccc2)C1)c1ccc(Cl)cc1 the results were HP1b chromo inh 57%, JMJD2A Tudor -14%, L3MBTL1 block -8%, G9a inh 10µM* and Sfp inh 2%.
For Cc1ccc([N+](=O)[O-])cc1-c1[nH]c(-c2ccc(O)c(O)c2)nc1-c1ccccc1 the results were HP1b chromo inh -43%, BAZ2B inh 28µM*, JMJD2A Tudor 40µM*, G9a inh inconclusive and Sfp inh 2%.
CCOC(=O)C1CCN(Cc2ccc(N(C)C)cc2)CC1 was read as HP1b chromo inh inconclusive, BAZ2B inh 45µM*, JMJD2A Tudor 3.5µM*, G9a inh inconclusive and Sfp inh -15%.
For CC1CCCC(C)N1C(=O)COc1ccc([N+](=O)[O-])cc1Cl (stereo unspecified) the results were HP1b chromo inh 23%, BAZ2B inh 4%, JMJD2A Tudor -28%, G9a inh -36% and Sfp inh 2%.
`S=C(NN=C(c1ccccc1)c1ccccn1)N(Cc1ccccn1)Cc1ccccn1` gave HP1b chromo inh inconclusive and JMJD2A Tudor 13µM*.
O=C(CNS(=O)(=O)c1ccc(Br)cc1Cl)OCC(=O)c1ccc[nH]1 was read as HP1b chromo inh 21%, BAZ2B inh -4%, JMJD2A Tudor -25%, L3MBTL1 block -3% and G9a inh inconclusive.
`O=C1C=CC(=O)C2=C1C1c3ccccc3C2c2ccccc21` gave Sfp inh 3.2µM*.
